According to PubChem BioAssay (Tox21):
Inconclusive results are not listed. The source made the active and inactive calls. The call rests on the fitted dose curve; in most records, active means well fitted activation curve with a large enough effect in the signal ratio in the repeat runs (not every such curve was filed as active); inconclusive means weak or mixed curves; inactive means flat fitted curve, though single readings scatter; the % refers to the signal ratio.

Experiment: qHTS assay to identify small molecule agonists of the TGF-beta/Smad signaling pathway (AID 1346859)
Settings: SBE-bla HEK293T, TGF-beta/Smad beta-lactamase reporter, 5 h; series mostly up to 76.8 µM
Description: U.S. Tox21 Program National Center for Advancing Translational Sciences [NCATS] NIH Chemical Genomics Center [NCGC] U.S. Environmental Protection Agency [EPA] National Institutes of Environmental Health Sciences [NIEHS] National Toxicology Program [NTP] U.S. Food and Drug Administration [FDA] Tox21 Assay Overview: Transforming growth factor beta (TGF-beta) superfamily consists of a large number of structurally related dimeric proteins that act as hormones or local mediators in regulating a wide range of biological functions. This superfamily includes TGF-betas themselves, the bone morphogenetic proteins (BMPs) and the activins. These ligands induce oligomerization of serine/threonine receptor kinases and phosphorylate the cytoplasmic signaling molecules of Smad protein family. CellSensor SBE-bla HEK 293T cell line (Life Technologies, Carlsbad, CA), responsive to TGF-beta was used to screen Tox21 10K compound library for identification of agonists/antagonists of the Smad signaling pathway. This cell line contains a beta-lactamase reporter gene under control of the Smad binding element (SBE) stably integrated into HEK 293T cells.
Tox21 Assay Protocol Summary: SBE-bla HEK 293T cells were dispensed at 4,000/well in 6 uL of assay medium into black wall/clear-bottom 1536-well plates using a Multidrop Combi (ThermoFisher Scientific, Waltham, MA) dispenser. After the assay plates were incubated at 37 C and 5% CO2 for an overnight, 23 nL of compounds dissolved in DMSO, positive controls or DMSO only was transferred to the assay plate by a Pintool station (Kalypsys, San Diego, CA). The assay plates were incubated at 37 C and 5% CO2 for 5 hr. One uL of LiveBLAzer B/G FRET substrate (Life Technologies) was added using a Flying Reagent Dispenser (Aurora Discovery, San Diego, CA) and the plates were incubated at room temperature for 2 hr. Fluorescence intensity (405 nm excitation, 460 nm and 530 nm emissions) was measured using an Envision plate reader (PerkinElmer, Shelton, CT).

Structure (SMILES) | outcome
O=S(=O)(O)c1cccc2c(S(=O)(=O)O)cccc12 | inactive
O=C1NC(=O)C2CC=CCC12 (stereo not given) | inactive
C[N+](C)(C)CCCCCCCCCC[N+](C)(C)C | inactive
Cc1nc(C2CCCCC2)c(-c2ccc(S(N)(=O)=O)c(F)c2)o1 | inactive
CCOC(=O)CCC(=O)OCC | inactive
[K+] | inactive
C=CN1CCCCCC1=O | inactive
CCN1C=CN(C)C1C (stereo not given) | inactive
CC(=O)OCC(=O)[C@@]1(O)[C@H](C)C[C@H]2[C@@H]3CCC4=CC(=O)C=C[C@]4(C)[C@@]3(F)[C@@H](O)C[C@@]21C | inactive
N[C@H](C(=O)O)[C@@H](O)c1ccc(O)c(O)c1 | inactive
CCN[C@H]1C[C@H](C)S(=O)(=O)c2sc(S(N)(=O)=O)cc21 | inactive
CC(C)c1ccc2ncccc2c1 | inactive
CCOC(=O)OC(C)OC1=C(C(=O)Nc2ccccn2)N(C)S(=O)(=O)c2ccccc21 (stereo not given) | inactive
C=CCCCCCCCCC(=O)OCC | inactive
CCC(C(=O)NC(=O)NC(C)=O)c1ccccc1 (stereo not given) | inactive
CO/N=C(\C(=O)N[C@@H]1C(=O)N2C(C(=O)O)=C(CSc3nc(=O)c(O)nn3C)CS[C@H]12)c1csc(N)n1 | inactive
Cc1ccc(C(=O)Nc2ccc(S(=O)(=O)O)c3cc(S(=O)(=O)O)cc(S(=O)(=O)O)c23)cc1NC(=O)c1cccc(NC(=O)Nc2cccc(C(=O)Nc3cc(C(=O)Nc4ccc(S(=O)(=O)O)c5cc(S(=O)(=O)O)cc(S(=O)(=O)O)c45)ccc3C)c2)c1 | inactive
O=C(O)CNC(=O)c1ccc(CO)o1 | inactive
CCN(C=O)CC | inactive
CCCCCC(=O)OCCc1ccccc1 | inactive

Structure (SMILES) | outcome
CC1=NN(c2cc(S(=O)(=O)O)ccc2Cl)C(=O)C1N=Nc1ccccc1 (stereo not given) | inactive
c1ccc(CCc2ccccc2)cc1 | inactive
NC(=O)NC1N=C([O][Al])NC1=O (stereo not given) | inactive
NC(CCC(=O)O)C(=O)O (stereo not given) | inactive
CN(C)C(=O)Oc1cccc([N+](C)(C)C)c1 | inactive
C=C(C)C(=O)OCC(O)CO (stereo not given) | inactive
CC1CCC(CO)CC1 (stereo not given) | inactive
COc1cc(C(=O)OC(COCCC(C)C)CN2CCOCC2)cc(OC)c1OC (stereo not given) | inactive
CC(COc1ccccc1)NN (stereo not given) | inactive
CCCc1ncc(C[n+]2ccccc2C)c(N)n1 | inactive
O=C(O)CC(C(=O)O)S(=O)(=O)O (stereo not given) | inactive
CN(C)CCCCCCN(C)C | inactive
FB(F)F | inactive
CCN1CCOCC1 | inactive
CC(C)CC(C)(N)C#N (stereo not given) | inactive
C=COC(=O)C(C)(CC)CCC(C)C (stereo not given) | inactive
Cc1ncc([C@@H](CCCCCCc2ccc3c(n2)NCCC3)CC(=O)O)cn1 | inactive
CCCCCCCCCCCCSC | inactive
CCCCN(CCC(=O)OCC)C(C)=O | inactive
COc1cc(C)nc(-n2nc(C)cc2OC)n1 | inactive
